FAS TE block: FAS thioesterase (human) inhibition | P49327 | recombinant FAS-TE, OMFH fluorogenic substrate, fluorescence endpoint | inhibition, % at 15 µM | hit rate 0.67% among 360,000 | AID 602261;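 active = compounds whose normalised, plate-corrected inhibition of enzyme fluorescence in the single-dose primary screen is 50% or more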;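 also: 0% = DMSO with enzyme and 100% = substrate without enzyme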
rCAG RNA binder: binds r(CAG) RNA repeats | inhibition, % at 3 µM | hit rate 1.3% among 370,000 | r(CAG) RNA repeat, TO-PRO-1 dye displacement fluorescence;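 active = inhibition above the plate cutoff, the mean of all test compounds on that plate plus 3 SD, cut at about 35% in these data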;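 also: 0% = DMSO alone and 100% = 100 µM mitoxantrone as full dye displacement; higher means more dye released from RNA so lower well fluorescence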
NadD block: blocks S. aureus nicotinate mononucleotide adenylyltransferase; purified NadD enzyme, colorimetric absorbance read-out; inhibition, % at 20 µM; hit rate 0.78% among 360,000; AID 602399; in the data active = inhibition above about 26%
GRIN3A LBD mod: modulators (binders) of human NR3A ligand-binding domain | Tm shift relative to glycine control, % at 25 µM | hit rate 2.5% among 340,000 | NR3A LBD differential scanning fluorimetry, Tm shift; 0% = protein alone, 100% = glycine-bound protein | AID 1259313;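 active = melting temperature shift of at least 10% of the positive control shift, at one fixed dose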
FAS-TE conf: confirmation of human fatty acid synthase thioesterase inhibitors; inhibition, % at 15 µM; AID 624325; shares compounds with FAS TE block; recombinant FAS-TE, OMFH fluorogenic substrate, fluorescence; hit rate 45% among 2,300;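 active = compounds inhibiting the enzyme by at least 50% at 15 µM in any one of the replicates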;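 also: 0% = enzyme with DMSO only and 100% = wells lacking enzyme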
Active calls of the source: *; · = no result given. This is a sample that favours compounds with a hit; in the whole collection about 4.3% have one here.

SMILES	FAS TE block	rCAG RNA binder	NadD block	GRIN3A LBD mod	FAS-TE conf
CC[C@@]12C(=O)N(c3cccc(Br)c3)C(=O)N1[C@H](c1cccc(C)c1)[C@@H]1C(=O)N(Cc3ccccc3)C(=O)[C@@H]12	55*	5	0	-10	31
Cc1ccc(C(=O)n2ccc3ccc(-c4ccc5ccn(Cc6ccc(C#N)cc6)c5c4)cc32)cc1	·	22	·	·	·
O=C(C[C@H]1C[C@H](C(=O)N2CCOCC2)[C@@]2(CCC3CCCC3)c3[nH]c4cc(-c5ccco5)ccc4c3CCN2C1=O)NCCN1CCOCC1	69*	8	6	-10	80*
CN1CCCN(C(=O)CSc2nnc(-c3cccnc3)n2C2CCCCC2)CC1	·	-2	·	·	·
C#CCNC(=O)C[C@H]1C[C@@]2(C(=O)OC)C(=C[C@H](C3CCCC3)O[C@@H]2C)N(CCCCCCCC)C1=O	·	6	·	·	·
CCCC(=O)NC1=C(Cl)C(=O)c2ccccc2C1=O	53*	1	7	-12	56*
Cc1c(CCC(=O)NCCCCCC(=O)O)c(=O)oc2c(C)c3oc4c(c3cc12)CCCC4	-7	30	2	-9	·
COC(=O)[C@]12C[C@H](CC(=O)NCCCN3CCCC3=O)C(=O)N(CCc3ccc(OC)c(OC)c3)C1=C[C@H](C(C)C)O[C@@H]2C1CC1	·	1	·	·	·
O=C(CN(c1ccc(Cl)cc1)S(=O)(=O)c1ccccc1)N/N=C/c1ccco1	58*	9	12	-2	41*
CCOC1=C2CN(S(=O)(=O)c3ccc(C)cc3)[C@@H](c3ccccc3)C[C@H]2[C@H]2C(=O)N(c3ccccc3)C(=O)[C@H]2C1	69*	11	8	·	9
CCCCN(CCCNC(=O)c1c(C)cc(=O)oc1C)c1ccccc1	51*	-1	-3	0	7
CCOC(=O)/C(C#N)=C/c1c(N2CCN(Cc3ccc4c(c3)OCO4)CC2)nc2c(C)cccn2c1=O	51*	1	13	-2	0
CNC(=S)N=Nc1c(O)[nH]c2ccc(C(C)C)cc12	0	7	-2	-10	·
CC(C)c1ccc(/C=N/NC(=O)CN(c2cccc(Cl)c2Cl)S(C)(=O)=O)cc1	57*	2	-3	9	58*
O=C(O)[C@H](Cc1ccccc1)NC(=O)[C@H]1O[C@@H](n2ccc(=O)[nH]c2=O)[C@H](O)[C@@H]1O	·	1	·	·	·
COCCNC(=S)N(CCc1c(C)[nH]c2ccc(Cl)cc12)Cc1cccnc1	2	-1	-3	-5	·
Cc1cc(NC(=O)COC(=O)c2cc([N+](=O)[O-])ccc2N2CCOCC2)ccc1Br	79*	10	1	·	80*
C(=Cc1c[nH]c2ccccc12)c1nccc2ccccc12	-1	3	9	-8	·
COC(=O)c1cc2c(c3c4cc(C)ccc4n(S(=O)(=O)c4ccc(C)cc4)c13)C(=O)N(C)C2	·	10	·	·	·
Cc1cc2ncn(/N=C/c3ccc(-c4ccccc4)o3)c2cc1C	50*	9	3	-3	47
COc1ccc([C@H]2CC(=O)C=C(c3ccc(C)c([N+](=O)[O-])c3)C2)cc1	76*	-3	0	2	81*
O=C(Cn1nc(-c2ccco2)ccc1=O)Nc1cc(C(F)(F)F)ccc1Cl	52*	13	-10	-1	73*
COc1cccc(NC(=O)c2cc([N+](=O)[O-])ccc2NC(=O)CNCC2CCCO2)c1 (stereo unspecified)	52*	-1	-4	-2	57*
O=C(CSc1nc2ccccc2c(=O)n1-c1ccc(F)cc1F)Nc1ccc2c(c1)CCC2	54*	11	9	-1	12
CCOc1ccc(OCc2ccc(C(=O)Nc3cccnc3)cc2)cc1	-8	1	-6	2	·
SMILES	FAS TE block	rCAG RNA binder	NadD block	GRIN3A LBD mod	FAS-TE conf
CCC(C)N(C(=O)c1ccc(CNC(=O)c2cccc(Br)c2)cc1)C(C)CC (stereo unspecified)	·	-2	·	·	·
COc1ccc(C(=O)OCC(=O)NCCCc2ccccc2)cc1[N+](=O)[O-]	79*	-6	-9	2	79*
COc1ccc2[nH]c3c(c2c1)CCN[C@]31C(=O)N(C)c2ccccc21	·	2	·	·	·
Nc1ccn([C@@H]2O[C@H](C(=O)N[C@H](Cc3ccccc3)C(=O)NCC(=O)N3CCOCC3)[C@@H](O)[C@H]2O)c(=O)n1	·	3	·	·	·
O=C(O)C1CCC1C(=O)Nc1nc(-c2ccc(Cl)s2)cs1 (stereo unspecified)	-3	4	3	1	·
C=C(C)CSc1ncc(-c2cccc(C(F)(F)F)c2)cn1	58*	-2	4	1	36*
O=C(NCCCc1ccccc1)c1ccc([N+](=O)[O-])cc1Cl	84*	-3	-4	0	88*
Fc1c(F)c(F)c(N/N=C/c2c[nH]c3ccccc23)c(F)c1F	51*	34	1	76*	58*
Cc1cc(C(=O)Nc2ccc(F)cc2)n(-c2ccccc2)n1	·	3	·	·	·
Cc1ccc(Nc2nnc(-c3ccc(N4CCOCC4)c([N+](=O)[O-])c3)c3ccccc23)cc1	64*	5	20	-4	13
Cc1cccc(C(=O)Nc2nc3ccc(S(C)(=O)=O)cc3s2)c1	-4	15	-8	1	·
C#CCOCCOCCOCCNc1nc(N2CCN(C(=O)CCCCCCCCCCNC(=O)[C@@H](CCSC)n3cc(CCO)nn3)CC2)nc(N2CCN(C(=O)CCCCCCCCCCNC(=O)[C@H](CO)n3cc(CCCCCN)nn3)CC2)n1	-64	·	23	4	·
CCOC(=O)CN(C(=O)COc1nc(-c2ccccc2)cc(C)c1C#N)c1ccccc1	59*	-5	0	-2	30
CSc1ccc(COC(=O)c2cc([N+](=O)[O-])ccc2N2CCOCC2)cc1	66*	1	-6	2	57*
COc1ccc(CC(=O)NC2CCCCN(Cc3ccc(Cl)cc3)C2=O)cc1OC (stereo unspecified)	·	4	·	·	·
O=C(CNc1cccc(S(=O)(=O)N2CCCC2)c1)Nc1cccc(F)c1	1	0	-8	0	·
CCOC(=O)N1CCc2c(sc(NC(=O)CCS(=O)(=O)c3ccccc3)c2C(N)=O)C1	-2	1	-2	-2	·
Cc1cccc([C@@H]2[C@@H]3C(=O)N(Cc4ccccc4)C(=O)[C@@H]3[C@]3(Cc4ccc(Cl)cc4)C(=O)N(c4cccc(Br)c4)C(=O)N23)c1	91*	4	22	3	23
